Screening data from PubChem BioAssay.
Shown is part of a subset that was picked to be rich in hits.
RmlC RmlD mix = RmlC and RmlD coupled enzyme inhibitors, primary screen, biochemical, 384-well, compound mixtures, retest | RmlC/RmlD coupled enzyme inhibition, 384-well mixture HTS | inhibition, % at 5.5 µM | 110,000 compounds, 0.39% hits | AID 1532, 2009; in the data active = inhibition above about 30%, passing the limit was not always enough; inconclusive = no clear call, values can overlap the other calls
RT RNaseH block = HIV-1 RT RNase H inhibitors, primary screen, biochemical, fluorescence; Gag-Pol polyprotein (Human immunodeficiency virus type 1 group M subtype B (isolate …; 65,000 compounds, 1.9% hits; inhibition, % at 10 µM; RT-RNase H RNA/DNA duplex cleavage; in the data active = inhibition above about 50%
RmlCD artifact = counter-screen for RmlC/RmlD inhibitors: fluorescence artifact, dose response, artefact control, biochemical; shares compounds with RmlC RmlD mix; RmlC/RmlD assay fluorescence artifact counter-screen; calls only; 360 compounds, 96% hits; AID 1696, 2009; call rule not given here;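 note: compound alone with no enzyme and no substrates present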
Numbers stand for hits; 0 = inactive; ? = inconclusive; - = not tested or not shown; + = active, no number.

SMILES	RmlC RmlD mix	RT RNaseH block	RmlCD artifact
Cc1ccccc1NC(=O)c1nc[nH]c1C(=O)NCc1ccccc1	0	0	-
Cc1ccccc1N/C=C/C(=C(C#N)C#N)N(C)C	0	-	-
O=c1cccc2n1Cc1cc3ccccc3nc1-2	55	-	+
Cc1ccccc1N1C(=O)C(Cl)=C(N2CCN(c3ccccc3)CC2)C1=O	0	0	-
CC(=O)Oc1cc2oc(=O)c3c(c2cc1Cl)CCC3	-	0	+
COc1ccccc1-c1nnc(N(C)C(=O)C2CCCO2)s1 (stereo not given)	37.5	0	+
COc1ccc(C(=O)NCCc2nnc(SCC(=O)Nc3ccccc3C(C)C)n2C)cc1	0	-	-
O=C(NCC(=O)N(c1cccc(F)c1)C(C(=O)NCC1CCCO1)c1ccccc1)c1ccco1 (stereo not given)	0	0	-
COc1ccccc1-c1coc2c(CN3CCN(CCO)CC3)c(O)ccc2c1=O	40	0	+
COCCn1c(=N)c(C(=O)NCCc2ccccc2)cc2c(=O)n3cccc(C)c3nc21	58	0	+
CCC(C)NS(=O)(=O)c1ccc(S(=O)(=O)N2CCCC3(CCCCC3)C2)cc1 (stereo not given)	0	-	-
CCCCn1c(O)c(C=NC2CCCCC2N)c(=O)[nH]c1=O (stereo not given)	0	0	-
O=C1CCC(=O)N1c1nc2nc(-c3ccccc3)cc(-c3ccccc3)n2n1	103.4	0	+
Cc1cccn2c(=O)c3cc(C(=O)NCc4ccccc4)c(=N)n(CCCN4CCOCC4)c3nc12	-	0	-
CCCn1c(=N)c(C(=O)NCC2CCCO2)cc2c(=O)n3cccc(C)c3nc21 (stereo not given)	87	0	+
O=C(O)C[C@@H](O)C(=O)O	0	-	-
CC1CN(C(=O)c2cc3c(s2)CCC3)CC(C)O1 (stereo not given)	0	0	-
Cc1cc(C)n(-c2nc3c(c(=O)[nH]c(=O)n3C)n2CC(O)COc2ccccc2C)n1 (stereo not given)	0	0	-
O=C(Oc1cc2oc(=O)c3c(c2cc1Cl)CCCC3)c1ccco1	140.9	0	+
COc1ccc(-c2ccnc3c(C#N)cnn23)cc1	-	-	+
Cc1ccc2c(c1)c1ncnc(N3CCOCC3)c1n2C	-	0	+
CCC(C)/C=C(C)/C=C/C1=CC2=C(Cl)C(=O)C(C)(OC(C)=O)C(=O)C2=CO1 (stereo not given)	32.5	-	+
N#Cc1c(N)n(CCOC(=O)c2cccc([N+](=O)[O-])c2)c2nc3ccccc3nc12	45.5	-	+
Cc1[nH]n(-c2ccccc2)c(=O)c1C=Nc1cnc2ccccc2c1	44	-	+
CCOC(=O)Nc1ccc(S(=O)(=O)Nc2cc(C)nc(C)n2)cc1	0	-	-
SMILES	RmlC RmlD mix	RT RNaseH block	RmlCD artifact
CCCOc1cc2c(C#N)c(N3CCCC3)nc(N)c2c(N)n1	0	-	-
O=C(NCc1cccc(Br)c1)C1CC(c2ccc(C(F)(F)F)cc2)=NO1 (stereo not given)	0	-	-
Cc1nc(Nc2nc(=O)c3ccccc3n2C)nc2c(C)cccc12	-	0	-
COc1ccc(Cl)cc1N1Cc2ccccc2C1	0	-	-
COc1cc(NC(=O)c2ccco2)c(OC)cc1NC(=O)c1cc(OC)c(OC)c(OC)c1	0	0	-
Cc1[nH]n(-c2ccccc2)c(=O)c1/C=N/c1ccccn1	0	0	-
CN(C)c1ccc(-c2cc([C@H]3[C@@H]4C=CCC[C@@]4(C)C(=O)N3Cc3ccccc3)ccc2F)cc1	0	-	-
CC(C)c1ccc(NC(=O)C(c2ccccc2)N(C)C(=O)CCc2c[nH]c3ccccc23)cc1 (stereo not given)	0	-	-
Cc1ccccc1-c1nc(CS(=O)(=O)CC(=O)Nc2cc(F)ccc2F)c(C)o1	0	0	-
O=C(N[C@@H](c1ccccc1)[C@@H]1C[C@H]1C(=O)O)OCc1ccccc1	0	-	-
CCCn1cnc2c1c(=O)n(CCCCC(C)=O)c(=O)n2C	0	-	-
Cc1ccc(CSc2nc3c(cc2C#N)CCC3)cc1	0	-	-
COc1ccccc1CCNC(=O)C1CCCO1 (stereo not given)	0	0	-
Cc1nc2ccccc2cc1C(=O)O	0	-	-
Cc1sc2ncnc(SCC(=O)NNC(=O)COc3cccc4ccccc34)c2c1C	0	-	-
CCOc1cc(NC(=O)c2ccco2)c(OCC)cc1NC(=O)c1cc(OC)c(OC)c(OC)c1	+	0	+
O=C(c1ccco1)N1CCN(C(=O)c2cc3c(s2)-c2ccccc2OC3)CC1	46.4	0	+
Cc1cc(N2CCN(C3CCCC3)CC2)n2nc(C)c(-c3ccccc3)c2n1	-	0	-
CNC(=O)c1c(NC(=O)c2ccc(N3C(=O)CCC3=O)cc2)sc2c1CCCC2	0	-	-
Cc1ccc(/C(O)=C2\C(=O)C(=O)N(CCCN(C)C)C2c2ccccn2)cc1 (stereo not given)	-	0	-
Clc1ccccc1-c1nn2c(COc3ccccc3)nnc2s1	0	0	-
CN(C(=O)C1CCCO1)c1nnc(-c2ccccn2)s1 (stereo not given)	162.3	0	+
COc1ccc(CCNC(=O)CSc2c[nH]c3ccccc23)cc1OC	0	-	-
CCOC(=O)C1CCCN(Cc2ccc(OCC)cc2)C1 (stereo not given)	0	-	-
CNC(=O)c1ccc(-c2ccc(OC)cc2)s1	85	-	+
